The list is not random: actives were taken first. Their share in the collection is about 2.4%.
Cruzain inh Det: blocks cruzain activity in presence of Triton detergent; P25779; purified cruzain, Z-FR-AMC fluorescence, 0.01% Triton; Potency, µM, without a hit: max response, negative = inhibition, most hits filed as inhibitors; actives 0.43% (n = 200,000);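 further: plate controls were neutral wells for no effect and buffer without enzyme for full effect; nearly all actives have a fitted effect of over 40% in size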
Target sequence (P25779 123-467 limits assumed): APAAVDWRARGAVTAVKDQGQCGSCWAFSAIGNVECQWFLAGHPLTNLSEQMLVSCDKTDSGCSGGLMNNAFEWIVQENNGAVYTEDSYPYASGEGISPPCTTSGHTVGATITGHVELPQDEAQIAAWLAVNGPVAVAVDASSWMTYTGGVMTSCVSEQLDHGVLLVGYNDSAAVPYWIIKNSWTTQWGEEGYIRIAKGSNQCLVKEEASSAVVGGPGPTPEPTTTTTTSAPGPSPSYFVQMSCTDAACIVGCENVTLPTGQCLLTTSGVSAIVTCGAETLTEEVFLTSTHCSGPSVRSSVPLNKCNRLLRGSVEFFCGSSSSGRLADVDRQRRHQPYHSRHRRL
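In this qHTS format, compounds are incubated with 1.5 nM cruzain for 15 min at room temperature before 2 uM Z-FR-AMC is added. Release of AMC is followed at 360/450 nm, and progress is taken as the 60 s fluorescence difference.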
Cruzain inh noDet: inhibitors of Trypanosoma cruzi cruzain without detergent; actives 2.3% (n = 200,000); P25779; Potency, µM, for inactives: max response, negative = inhibition, most hits filed as inhibitors; purified cruzain, Z-FR-AMC fluorescence, no detergent; AID 1476;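 further: plate controls were enzyme without inhibitor for no effect and buffer without enzyme for full effect; nearly all actives have a fitted effect of over 40% in size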
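Detergent-free condition (0.00005% Triton X-100) in acetate buffer pH 5.5 with DTT. 1.5 nM enzyme and compound were pre-mixed 15 min, then 2 uM Z-FR-AMC substrate added; reaction progress from fluorescence change between first and third reads (60 s).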
* hit, by the source's call; ? = inconclusive. The call rests on the fitted dose curve; in most records, active means well fitted curve in the direction sought with a large enough effect; inconclusive means small, poorly fitted or top-dose-only effect, or another doubt; inactive means no such curve, though single readings can be large; an effect the other way counts as inactive or inconclusive. Potency means the concentration at half of the fitted maximal effect.

SMILES	Cruzain inh Det	Cruzain inh noDet
COc1ccc2nc(N3C(=O)/C(=C/c4ccccc4)NC3=S)sc2c1	-1%	13µM*
CN(C)C=Nc1ccc2nn(-c3ccccc3)nc2c1	-10%	-2%
CN(C)/C=C(\C=N\OCc1ccc(Cl)cc1Cl)C(=O)Nc1ccc(Cl)c(Cl)c1	-6%	20µM*
CNC(=S)N/N=C/c1cn(Cc2c(F)cccc2Cl)c2ccccc12	-6%	32µM*
CCOc1cc(/C=C(/C#N)c2nc3ccccc3[nH]2)ccc1Oc1ccc([N+](=O)[O-])cn1	-4%	-8%
Cc1cc(C(=O)CSc2nnc(-c3ccco3)o2)c(C)n1Cc1ccco1	-2%	16%
COc1ccc(-c2cc(C)nc(SCc3cccc(C(=O)O)c3)n2)cc1	-12%	26%
COc1ccc2nc(-n3c(C)ccc3C)sc2c1	3%	-19%
CCOc1ccccc1Nc1nc(-c2sc(NC(=O)c3cccc(Cl)c3)nc2C)cs1	0%	6.3µM*
O=C(NCc1nnc(SCC(=O)N2CCCCCC2)o1)c1ccco1	-2%	-6%
O=c1c2sc3ccccc3c2n(Cc2ccccc2Cl)c(=O)n1Cc1ccccc1	-2%	7%
COc1cc(/C=C(/C#N)c2nc3ccccc3[nH]2)ccc1Oc1ncccc1[N+](=O)[O-]	3%	?
Nc1nc(NCc2ccccc2)nc(Nc2ccc(F)cc2)c1[N+](=O)[O-]	-4%	7.9µM*
CC1(C)CC2CC(C)(CN2S(=O)(=O)c2ccc(C(=O)Nc3ccc(S(=O)(=O)N4CCOCC4)cc3)cc2)C1 (stereo not given)	-5%	-2%
O=C(CCn1ccc([N+](=O)[O-])n1)NC1CCCCCC1	-5%	-7%
CCOC(=O)C1C(=O)OC(C)(C)C1C(C)C(=O)c1ccc(C)cc1 (stereo not given)	6%	-2%
COCCCNc1oc(/C=C/c2cc(OC)c(OC)c(OC)c2)nc1C#N	25µM*	20µM*
c1ccc2c(c1)c1cccc3ccc4cccc2c4c31	2%	16µM*
Cc1ccc(NC2=CC(=O)CCC2)cc1C	-2%	5%
Cc1ccc(S(=O)(=O)ON2C(=O)c3cccc4cccc(c34)C2=O)cc1	-11%	5%
O=C1CCCN1CCCNc1ncnc2c1[nH]c1ccc(Cl)cc12	25µM*	16µM*
O=C(Nc1ccc2c(c1)CCC2)c1cccc(S(=O)(=O)N2CCN(c3ccccc3)CC2)c1	1%	25µM*
C#CCn1c(=NC(=O)c2ccc(Br)s2)sc2cc(NC(C)=O)ccc21	-12%	-18%
CCOc1ccccc1Nc1nnc(SC(C)C(=O)Nc2nc(-c3ccccc3)cs2)s1 (stereo not given)	-5%	7.9µM*
Cc1nnc(NC(=O)Nc2cccc(Cl)c2)s1	1%	0%
SMILES	Cruzain inh Det	Cruzain inh noDet
COC(=O)c1ccc(-n2cnc(Cl)n2)c(F)c1	8%	4%
Cc1cc(-c2csc(NC(=O)c3ccc(C#N)cc3)n2)c(C)n1Cc1ccco1	-3%	7.9µM*
Oc1ccc(Cl)cc1-c1cc(-c2cccc(Br)c2)n[nH]1	-4%	13µM*
COc1ccccc1NC(=O)c1cnc(Nc2ccccc2OC)c2ccccc12	-10%	?
Cc1ccc(-c2onc3ccc(C=O)cc23)cc1	-4%	-9%
Cc1cc(-c2csc(NC(=O)c3cccc(S(=O)(=O)N(C)C)c3)n2)c(C)n1-c1ccccc1	-5%	7.9µM*
O=C(Nc1ccc(F)cc1)C(c1ccccc1)N1CCN(S(=O)(=O)c2ccc3ccccc3c2)CC1 (stereo not given)	-2%	?
Cc1ccc(C(=O)Nc2ccc([N+](=O)[O-])cn2)o1	-8%	-10%
COc1cc(NC(=O)c2cccs2)c(C(=O)OCC(=O)c2cc(C)n(-c3ccccc3)c2C)cc1OC	-11%	3.2µM*
Cc1ccc(NC(=S)N2CCCC(c3nc4ccc(C)cc4[nH]3)C2)c(C)c1 (stereo not given)	?	-26%
COc1ccccc1Nc1nc(-c2sc(NC(=O)c3ccc([N+](=O)[O-])cc3)nc2C)cs1	1%	4µM*
O=C1c2[nH]nc(-c3ccc(Br)cc3)c2C(c2cccc(O)c2)N1c1ccc(Cl)cc1 (stereo not given)	-5%	?
Cc1cc(C)n(-c2ccc(C(=O)OCn3nnc4ccccc4c3=O)cc2)n1	2%	12%
C[C@@H]1NC(=O)c2cc([N+](=O)[O-])cc(I)c2NCC[C@@H](C(N)=O)NC(=O)[C@H](CC(N)=O)NC1=O	-5%	-4%
Nn1c(SCC(=O)NC2CCCCC2)nnc1-c1ccc(Cl)cc1	0%	-1%
CCc1ccc2[nH]c(=O)c(CN(CCN(CC)CC)C(=O)NC3CCCCC3)cc2c1	-6%	4%
Cc1ccc(NC(=O)/C(C#N)=C/c2cc(C)n(-c3ccc(N4CCOCC4)c([N+](=O)[O-])c3)c2C)c(C)c1	-1%	?
CC(=O)Nc1ccc(-c2csc(NC(=O)CCCc3cccs3)n2)cc1	-6%	10µM*
COc1ccc(Cn2nnnc2C(c2cccs2)N2CCN(c3ccccc3)CC2)cc1 (stereo not given)	0%	9%
Cc1ccc(NC(=O)CS(=O)(=O)c2nc(-c3ccc(C)cc3)cn2-c2ccc(C)cc2)cc1	-20%	13µM*
O=C(NCc1ccco1)c1ccc2c(c1)N(Cc1cccc(Cl)c1)C(=O)c1ccccc1S2(=O)=O	-4%	?
CCOC(=O)c1c(C)n(Cc2ccco2)c2c1cc(O)c1ccccc12	-2%	25µM*
Cc1oc(-c2ccccc2Cl)nc1CS(=O)CC(=O)NCc1ccc(Cl)cc1 (stereo not given)	-7%	?
O=c1c(CCc2ccccc2)nc2cncnc2n1-c1ccccc1	-9%	-2%
CCOC(=O)c1c(C)[nH]c(C=O)c1Cc1cccc(Cl)c1	-8%	-6%
SMILES	Cruzain inh Det	Cruzain inh noDet
CCn1c(SCC(=O)Nc2oc(-c3ccccc3)c(-c3ccccc3)c2C#N)nnc1-c1cc(OC)cc(OC)c1	5%	7.9µM*
OCCCc1nc2ccccc2n1CCOc1ccccc1	2%	-10%
O=C(CS(=O)(=O)c1nc(-c2ccc(Cl)cc2)cn1-c1ccccc1)Nc1cccc(Cl)c1	?	-17%
C[N+](C)(C)CCC(=O)c1cccc2ccccc12	14µM*	10µM*
COCc1cc(C)nc2sc3c(c12)NC(c1ccc(O)cc1)N(c1ccc(C)cc1)C3=O (stereo not given)	-12%	13%
Cc1ccc(S(=O)(=O)Nc2ccc3c(c2)c2c(n3S(=O)(=O)c3ccc(C)cc3)CCCC2=O)cc1	-5%	7.9µM*
Cc1cccc(NC(=O)NCc2ccc3c(c2)cc(C)n3C)c1	6%	7.9µM*
O=C(Nc1ccc(Cl)cc1Cl)c1ccc(-c2ccccc2)cc1	0%	25µM*
CCN(CC)CCOC(=O)c1ccc(NC(=O)CCNC(=O)Cn2ccc3ccccc3c2=O)cc1	1%	-1%
O=C(O)CCC(=O)c1cccc2ccccc12	-2%	-9%
CC(C)[C@H](NC(=O)[C@H](CCCN=C(N)N)NC(=O)NC(Cc1ccccc1)C(=O)O)C(=O)NC(C=O)CCCN=C(N)N (stereo not given in full)	0.035µM*	0.032µM*
COc1ccccc1OCCCSc1nc(-c2ccc(C(C)(C)C)cc2)nc2cc(=O)[nH]n12	-21%	-19%
COc1ccc(NC(=O)c2ccco2)cc1NC(=O)C(C)Oc1ccc(Cl)cc1Cl (stereo not given)	-6%	1%
COc1ccc(NC(=O)c2sc(=S)[nH]c2N)cc1	-2%	-13%
Cc1ccc(CNC(=O)c2cc3c(=O)n(C)c4ccccc4c3n2C)cc1	10%	?
COc1ccc(O)c(/C=N/NC(=O)c2ccc(CSc3nc(C)cc(C)n3)cc2)c1	-4%	7%
CCOc1ccc(-c2nnn(CC(=O)NCCc3c[nH]c4ccccc34)n2)cc1	-8%	-17%

Screening data as filed in PubChem.
